HSV augment – increases HSV replication in cells | HSV replication augmentation in cells, fold increase | maximum fold increase | actives 0.005% (n = 220,000) | AID 1956; in the data active means maximum fold increase above about 1.5; inconclusive means no clear call, values can overlap the other calls; tested in PC3 cells
Calpain2 inh – calpain II (pig) inhibition. purified calpain II, fluorogenic peptide substrate, 30 min. inhibition, % at 16 µM. actives 0.37% (n = 220,000). AID 1236;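 active means inhibition above about 50%, limit read from the data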
Arbovirus anti – antivirals against arbovirus infection; arbovirus infection cell-based antiviral screen; AID 1251; inhibition, % at 10 µM; actives 0.37% (n = 200,000); in the data active means inhibition above about 30%
Efa HMGR inh – E. faecalis class II HMG-CoA reductase inhibition | actives 0.41% (n = 190,000) | inhibition, % at 10 µM | purified E. faecalis HMGR, NADPH absorbance 340 nm kinetic | AID 1066;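 active means inhibition above a set limit, the median over all tested compounds plus 3 SD, cut at about 9.5% in these data; inconclusive means no clear call, values can overlap the other calls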;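 further: enzyme runs in reverse so mevalonate oxidation gives rising NADPH absorbance; 0% = complete reaction with DMSO and 100% = background rate lacking mevalonate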
ROMK primary – modulators of human ROMK potassium channel; B-score at 10 µM; actives 2% (n = 130,000); AID 1918; Tet-inducible ROMK, thallium flux fluorescence; actives lie on both sides;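 active means signal ratio slope over the read window, or its plate-corrected B-score, at least 3 SD from the plate mean, either direction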;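 further: B-score of the F/F0 ratio slope over 7 to 12 s after thallium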
Target sequence (P48048 whole entry, looked up): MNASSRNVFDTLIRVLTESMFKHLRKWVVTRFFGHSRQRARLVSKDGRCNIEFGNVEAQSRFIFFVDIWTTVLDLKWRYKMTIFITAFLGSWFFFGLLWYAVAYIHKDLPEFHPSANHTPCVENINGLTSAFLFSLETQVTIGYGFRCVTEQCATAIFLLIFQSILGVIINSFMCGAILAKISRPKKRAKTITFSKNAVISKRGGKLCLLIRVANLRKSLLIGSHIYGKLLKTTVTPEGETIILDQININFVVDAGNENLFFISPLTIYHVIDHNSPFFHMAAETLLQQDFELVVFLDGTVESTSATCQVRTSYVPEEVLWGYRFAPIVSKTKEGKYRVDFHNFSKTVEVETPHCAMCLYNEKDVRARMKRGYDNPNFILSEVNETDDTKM
ROMK retest – human ROMK channel modulation, retest confirmation; shares compounds with ROMK primary; actives 54% (n = 3,000); ROMK thallium flux, fluorescence ratio; active compounds read low; normalized thallium flux (F/F0 slope) at 10 µM;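 active means Flux at 10 µM at least 3 SD below or above vehicle control mean in one or both replicates; inconclusive means no clear call, values can overlap the other calls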
An asterisk follows results filed as active; i = inactive; ? = inconclusive; · = no result shown. This is a sample that favours compounds with a hit; in the whole collection about 2.1% have one here.

SMILES	HSV augment	Calpain2 inh	Arbovirus anti	Efa HMGR inh	ROMK primary	ROMK retest
O=c1oc2ccc3ccccc3c2cc1-c1nnc(-c2cccs2)o1	i	-269	-13	-2	-3*	?
COc1ccc(C(=O)NC(=S)N2CC(C)OC(C)C2)cc1OC (configuration not stated)	i	25	2	-2	-0.81	·
O=C1CSC(c2ccccc2Cl)N1 (configuration not stated)	i	9	3	-4	3.5*	0.089
O=C(Nc1cccnc1)c1ccc(Cl)c(S(=O)(=O)N2CCc3ccccc32)c1	i	-40	-25	-4	-3.8*	0.066*
O=C(CN(C(=O)c1csnn1)c1cccc2ccccc12)NC1CCCC1	i	-23	-8	1	-0.019	·
CCOc1ccc(NC(=O)NC(=O)N(C)S(=O)(=O)c2ccc(C)cc2)cc1	i	25	-2	-6	-2*	0.077
CN(Cc1ccc(Cl)cc1)C(=O)CCl	i	-5	2	-3	-4.7*	?
Cc1cc(/C=c2/sc3nc4ccccc4n3c2=O)c(C)n1-c1ccccn1	i	-83	-9	4	0.2	·
O=C(NC12CC3CC(CC(C3)C1)C2)N1CCN(C(=O)c2ccco2)CC1	i	-5	1	7	-0.51	·
O=C(Nc1ccc(O)cc1)C1CC=CCC1 (configuration not stated)	i	-6	-25	3	·	0.073
Cc1ccc(S(=O)(=O)N2CCCCC2)cc1NC(=O)COC(=O)Cc1cccc(C(F)(F)F)c1	·	30	-1	-3	-4*	0.063*
CC1(C)SC(=Nc2ccccc2)N(S(=O)(=O)c2ccccc2)C1=O	i	25	6	0	0.94	·
C=CCn1c(SCc2c(C)noc2C)nc2cc(C(=O)O)ccc2c1=O	i	-6	-17	-7	6*	?
Cc1ccc(SCCNC(=S)Nc2ccccc2)cc1	i	33	-26	-3	-0.027	·
CC(CCc1ccccc1)NC(=O)CN1CCN(c2ccccc2)CC1 (configuration not stated)	i	-3	0	-8	-2.9*	0.061*
Cc1ccc(S(C)(=O)=NS(=O)(=O)c2cccc3nsnc23)cc1 (configuration not stated)	i	14	·	·	·	·
O=[N+]([O-])c1ccc(-c2ccc(/C=N/Nc3nc(NCc4ccccc4)nc(N4CCOCC4)n3)o2)cc1	i	-137	-32	0	-3.9*	0.063*
COc1ccc(OC)c(CNC(=O)CCCc2cn(C)c3ccccc23)c1	·	5	5	9	1.3*	?
COc1cccc2sc(Nc3nnc(-c4ccccc4Cl)o3)nc12	i	-47	-22	-8	·	·
Cc1ccc(C(NC(=O)C(C)C)c2cc([N+](=O)[O-])c3cccnc3c2O)cc1 (configuration not stated)	i	-88	-20	4	3.3*	0.081
O=C(NC(Nc1nc2ccc([N+](=O)[O-])cc2s1)(C(F)(F)F)C(F)(F)F)c1ccccc1Cl	i	-12	-36	-5	·	?
FC(F)(F)c1cnc(COc2ccc(Cl)cc2Cl)c(Cl)c1	i	2	·	·	0.69	·
O=C(C1=NN(c2ccccc2)C2C(=O)N(c3ccccc3)C(=O)C12)c1ccccc1 (configuration not stated)	?	-55	-6	5	0.9	·
CCOC(=O)N1CCN(C(=O)COc2cccc3c2CCN(Cc2ccccc2C)C3=O)CC1	i	9	10	-9	·	·
CCn1c(C(=O)N2CCC(C(=O)N3CCN(c4ccccn4)CC3)CC2)cc2sccc21	i	-19	2	-1	·	0.075
SMILES	HSV augment	Calpain2 inh	Arbovirus anti	Efa HMGR inh	ROMK primary	ROMK retest
CCCN1CCC(NC(=S)Nc2ccc([N+](=O)[O-])cc2)CC1	i	-4	-15	5	-4.4*	0.056*
Clc1ccccc1-c1nnc2sc(-c3ccncc3)nn12	i	13	5	-1	·	·
Cc1ccc2nc(SCC(=O)Nc3cccc(S(=O)(=O)NC4=NCCCCC4)c3)[nH]c2c1	i	-9	·	·	·	·
COc1cc(NC(C)=O)c2ncccc2c1[N+](=O)[O-]	·	-5	0	-1	-4.7*	0.046*
O=C(Nc1ccccc1)c1ccccc1OCC(O)CN1C(=O)c2ccccc2S1(=O)=O (configuration not stated)	i	22	7	-5	·	0.061*
C=CCn1c(SCC(N)=O)nnc1-c1cccc(Br)c1	i	-11	6	-3	·	0.087
CCOC(=O)N1CCN(C(=O)COc2cccc3c2CCN(Cc2cccc(C)c2)C3=O)CC1	·	-2	-4	-1	·	0.064*
Cc1ccc(N=Cc2nc(-c3ccc(C)cc3)oc2O)cc1	i	-1	-4	-3	0.098	·
Cc1ccc(C(=O)N2NC(c3ccc(F)cc3)C3C(=O)N(c4ccc(C)c(C)c4)C(=O)C32)cc1 (configuration not stated)	·	-7	1	3	-0.1	·
Cc1cccc(N2CCN(C(=S)Nc3ccc4nc5n(c(=O)c4c3)CCCCC5)CC2)c1C	i	-118	-20	-3	0.88	·
CC1(C)Cc2c(C#N)c(N3CCN(C(=O)c4ccccc4Cl)CC3)nc(-c3ccco3)c2CS1	i	-158	-7	3	-1.8*	0.089
CCc1ccc(-c2nc(CSCC(=O)N3CCN(c4ncccn4)CC3)c(C)o2)cc1	·	-14	-3	-8	·	0.064*
O=C(CCl)NC(Cc1ccccc1)c1ccccc1 (configuration not stated)	i	-15	12	2	-0.4	0.087
CCCCN=c1scc(-c2ccc3c(c2)NC(=O)CO3)n1N=C1CCCC1	i	9	-27	0	-0.18	·
N#CC1=C(N)Oc2n[nH]c(-c3cccs3)c2C1c1ccco1 (configuration not stated)	i	-61	8	-3	-3.5*	0.053*
COc1cc2c(cc1OC)CN(CCC(=O)c1ccc(Br)cc1)CC2	i	-33	-27	1	-4*	?
O=c1onc(-c2ccc(Cl)cc2Cl)n1-c1cccnc1	i	-7	·	·	·	·
CCC(C)(C)C1CCc2c(sc(NC(=O)c3ccccc3C(=O)O)c2C#N)C1 (configuration not stated)	i	20	·	·	·	0.11*
CN(Cc1ccccc1)S(=O)(=O)c1ccc(C(=O)Nc2nnc(C3CC3)o2)cc1	i	-91	-33	3	·	·
COc1ccc(NC(=O)NC2CCCCC2C)cc1 (configuration not stated)	i	3	4	-1	-0.73	·
N#C/C(=C\c1ccccc1Cl)C(=O)NC(=O)Oc1ccccc1	i	-24	-2	0	-4.3*	0.046*
Cc1ccc(NC(=S)N(CCN2CCCCC2)Cc2ccco2)cc1Cl	i	16	7	-1	-0.15	·
